# Test results as given in PubChem BioAssay (NCATS).
# Where “and” joins values, the source holds several entries; their conditions need not be identical. Identical values can stand only once. A number with no mark means an inactive call. Records with an inconclusive call do not appear. Where a call stands in place of a potency, no number is given. Calls of active or inactive are those of the source. Calls follow the shape of the dose curve; as a rule, active = well fitted curve in the direction sought with a large enough effect; inconclusive = small, poorly fitted or top-dose-only effect, or another doubt; inactive = no such curve, though single readings can be large; an effect the other way counts as inactive or inconclusive.
# Experiments:
# [1] = Quantitative High-Throughput drug screen in 47 multiple myeloma cell lines against the NCATS MIPE library collection: FR4_PLB cell viability assay (AID 1918924; also: nearly all actives have a fitted effect of over 35% in size; also: potency is read from the fitted curve at half-maximal effect)
# How it was run: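 Relative luminescence from CellTiter-Glo served as the viability signal, referenced to DMSO-treated (100%) and cell-free medium (0%) controls. Treatment lasted 48 hours at 37C with 500 cells per well.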
# [2] = Quantitative High-Throughput drug screen in 47 multiple myeloma cell lines against the NCATS MIPE library collection: Delta47_JCRB cell viability assay (AID 1918925; also: nearly all actives have a fitted effect of over 45% in size; also: potency is read from the fitted curve at half-maximal effect)
# How it was run: (§1)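 We plated 500 myeloma cells per well, pinned in MIPE 4.0 compounds, and incubated for 48 hours at 37C. ATP was then quantified with CellTiter-Glo, with DMSO and media-only wells defining 100% and 0%.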
# [3] = Quantitative High-Throughput drug screen in 47 multiple myeloma cell lines against the NCATS MIPE library collection: EJM_DSMZ cell viability assay (AID 1918926; also: nearly all actives have a fitted effect of over 30% in size; also: potency is read from the fitted curve at half-maximal effect)
# How it was run: as §1
# [4] = Quantitative High-Throughput drug screen in 47 multiple myeloma cell lines against the NCATS MIPE library collection: AMO1_DSMZ cell viability assay (AID 1918927; also: nearly all actives have a fitted effect of over 30% in size; also: potency is read from the fitted curve at half-maximal effect)
# How it was run: as §1
# [5] = molecular target: Phospholipid hydroperoxide glutathione peroxidase GPX4 (Homo sapiens) (UniProt P36969); test: Primary qHTS Assay for Inhibitors of Recombinant Selenoprotein Glutathione Peroxidase 4 (GPX4) (AID 1845192); also: nearly all actives have a fitted effect of over 65% in size
# How it was run: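 qHTS, GR-coupled: GPX4 200 nM + cpd 30 min RT → GSH 1 mM, NADPH 0.5 mM, GR 100 nM → CHP 0.5 mM start; fluor 340/450 at t0 and t15 min; no-enzyme wells as control.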
# [6] = molecular target: Luciferin 4-monooxygenase (Photinus pyralis) (UniProt P08659); test: Primary firefly luciferase (FLuc) qHTS assay for identification of artifact compounds. (AID 1845220); also: nearly all actives have a fitted effect of over 60% in size
# How it was run: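 qHTS, 15 min compound preincubation with substrate (10 uM luciferin, 10 uM ATP) at RT, then 10 nM FLuc; 5 min; luminescence; % inhibition vs no-enzyme/DMSO controls, 4-parameter Hill fit.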
# [7] = Primary fluorescence-based thiol-reactive (MSTI) qHTS assay for identification of artifact compounds. (AID 1845221);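 also: series mostly up to about 54 µM; thiol-reactive compounds lower the probe fluorescence signal; nearly all actives have a fitted effect of over 65% in size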
# How it was run: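 In PBS pH 7.4 with 2% DMSO, each compound met 4 uM MSTI for one hour at ambient temperature, shielded from light, before fluorescence detection.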
# [8] = tested on: Nanoluciferase (engineered Oplophorus gracilirostris luciferase); test: Primary Nanoluciferase (NLuc) qHTS assay for identification of artifact compounds. (AID 1845222); also: series mostly up to about 54 µM
# How it was run: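 Luminescence read-out of secreted NLuc in S16 cell conditioned medium (1:55); compounds tested with 15 min RT preincubation, then Nano-Glo substrate 1:100, 5 min. % inhibition vs no-enzyme and DMSO controls, 4-parameter Hill fit.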
# [9] = Primary redox qHTS assay for identification of artifact compounds. (AID 1845223)
# How it was run: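 Redox-cycling detection via DTT (250 uM final) oxidation coupled to Amplex Red (25 uM)/HRP (250 mU/mL) in HBSS. 15 min preincubation plus 30 min after DTT, room temperature. Ex/Em 525/598 nm; 4-parameter Hill fit against DMSO and 10 uM DA3003.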
# [10] = Quantitative High-Throughput drug screen in 47 multiple myeloma cell lines against the NCATS MIPE library collection: ARP1_JJKsccF8 cell viability assay (AID 1918928; also: nearly all actives have a fitted effect of over 40% in size)
# How it was run: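 CellTiter-Glo luminescence after 48 h exposure gives viability, scaled between DMSO-only (100%) and media-only (0%) controls. Library compounds are pinned onto 500 myeloma cells per well, incubated at 37C with 5% CO2.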
# Chain of Phospholipid hydroperoxide glutathione peroxidase GPX4 (Homo sapiens) (P36969 whole entry, looked up): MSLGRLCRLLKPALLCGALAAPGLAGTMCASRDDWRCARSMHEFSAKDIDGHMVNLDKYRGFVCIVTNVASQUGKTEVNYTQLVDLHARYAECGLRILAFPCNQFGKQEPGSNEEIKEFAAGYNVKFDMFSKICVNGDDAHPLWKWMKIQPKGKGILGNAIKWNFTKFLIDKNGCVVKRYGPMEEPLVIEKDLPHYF
structure (smiles),measurement,setting,value
Cc1c(CN2CCN(C(=O)C(C)C)CC2)sc2c(N3CCOCC3)nc(-c3cnc(N)nc3)nc12,Potency,[1],0.0833 µM (active)
same,Potency,[2],46.9 nM (active)
same,Potency,[3],0.833 µM (active)
same,Potency,[4],0.166 µM (active)
Cc1ccc(NC(=O)c2cccc(C(C)(C)C#N)c2)cc1Nc1ccc2ncn(C)c(=O)c2c1,Potency,[5],inactive
same,Potency,[4],5.9 µM (active)
O=C1CCCC2=C1C(c1[nH]ncc1Cl)N=C(Nc1nc3ccccc3o1)N2 (centres undefined),Potency,[5],inactive
same,Potency,[6],inactive
same,Potency,[7],inactive
same,outcome,[8],inactive
same,outcome,[9],inactive
same,Potency,[1],inactive
same,Potency,[4],inactive
CC1(C)SCCN(S(=O)(=O)c2ccc(OCC#CCO)cc2)[C@@H]1C(=O)NO,Potency,[3],inactive
same,Potency,[4],2.64 µM (active)
CC(C=CC1=C(C)CCCC1(C)C)=CC=CC(C)=CC(=O)O,Potency,[2],11.8 µM (active) and 4.18 µM (active)
same,Potency,[3],13.2 µM (active)
CC(C)OC(=O)C1=CN(C(=O)c2ccc(F)c(F)c2)CC(C)(C)c2c1[nH]c1ccccc21,Potency,[5],inactive
same,Potency,[6],inactive
same,outcome,[8],inactive
same,outcome,[9],inactive
same,Potency,[1],inactive
same,Potency,[2],inactive
same,Potency,[3],inactive
CNC(=O)c1ccc(C)c(-n2c(C)cc(OCc3ccc(F)cc3F)c(Br)c2=O)c1,Potency,[5],inactive
same,Potency,[6],inactive
same,Potency,[7],inactive
same,outcome,[8],inactive
same,outcome,[9],inactive
same,Potency,[2],14800 nM (active)
same,Potency,[3],20.9 µM (active)
same,Potency,[4],16.6 µM (active)
NC(=O)c1ccc(-c2nc(-c3ccc4c(c3)OCO4)c(-c3ccccn3)[nH]2)cc1,Potency,[5],inactive
same,Potency,[1],14.8 µM (active)
same,Potency,[2],inactive
O=C(C=Cc1ccc(/C=C/C(=O)Nc2ccc(C3=NCCN3)cc2)cc1)Nc1ccc(C2=NCCN2)cc1,Potency,[1],inactive
same,Potency,[2],inactive
same,Potency,[3],inactive
same,Potency,[10],inactive
Cc1cc(C=c2sc3nc4ccccc4n3c2=O)c(C)n1-c1ccccc1,Potency,[3],6.62 µM (active)
same,Potency,[4],inactive
CS(=O)(=O)c1ccc(C(=O)Nc2ccc(Cl)c(-c3ccccn3)c2)c(Cl)c1,Potency,[5],inactive
same,Potency,[6],inactive
same,Potency,[7],inactive
same,outcome,[8],inactive
same,outcome,[9],inactive
same,Potency,[1],inactive
same,Potency,[3],inactive
same,Potency,[10],inactive
Nc1cccc(S(=O)(=O)N2CCCN(S(=O)(=O)c3ccc4c(c3)OCCO4)CC2)c1,Potency,[5],inactive
same,Potency,[1],inactive
same,Potency,[2],833 nM (active)
same,Potency,[4],4.18 µM (active)
CCN(c1ccccc1)c1cc(NC)[n+](C)c(C)n1,Potency,[5],inactive
same,Potency,[1],inactive
same,Potency,[2],inactive
same,Potency,[4],0.743 µM (active)
CCC(C)n1ncn(-c2ccc(N3CCN(c4ccc(OC[C@H]5CO[C@](Cn6cncn6)(c6ccc(Cl)cc6Cl)O5)cc4)CC3)cc2)c1=O (some centres undefined),Potency,[5],inactive
same,Potency,[6],inactive
same,Potency,[7],inactive
same,outcome,[8],inactive
same,outcome,[9],inactive
same,Potency,[2],inactive
same,Potency,[3],2.96 µM (active)
